Laboratory results taken from PubChem BioAssay (NCI).
The panel holds about 83,000 compounds, 20% with a hit somewhere; the sample as a whole holds those more often.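 Growth was measured after 48 h exposure to one concentration of compound in 96-well plates. Values under 10 count as active.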 A number with no mark means an inactive call. The source made the active and inactive calls.

What follows are compounds tested on K-562 leukemia (assay: NCI-60 one-dose screen, 48 h (100 = growth as untreated, 0 = no growth, -100 = all killed)). Details: 10 µM unless noted.

| Compound | growth |
| --- | --- |
| c1csc(C2=NN3C(C2)c2ccccc2OC3c2ccncc2)c1 (centres undefined) | 99.2% |
| CC1=CC(C)(C)Nc2ccc(Cc3ccc4c(c3)C(C)=CC(C)(C)N4)cc21 | 114% |
| CCCCn1c(-c2ccc(C(=O)O/N=C(\N)c3ccc4ccccc4c3)cc2)nc(-c2ccccc2)c1-c1ccccc1 | 11.9% |
| O=C(Nc1ccc(Cl)cc1)c1cc2cc(F)ccc2cc1O | 11.5% |
| Cn1cc(-c2nonc2-c2cn(C)c3ccc(F)cc23)c2cc(F)ccc21 | 12.6% |
| CCN(CC)S(=O)(=O)c1ccc(OC)c(NC(=O)c2[nH]c(C)c3c2CCCCC3=O)c1 | 30% |
| COc1cccc(-c2nc3sccn3c2-c2ccnc(NCCCNS(=O)(=O)c3cccc(F)c3)c2)c1 | 11.4% |
| COc1cc(/C=C/c2cc(/C=C/c3ccc(O)c(OC)c3)n(-c3c(C)cccc3C)c(=O)n2)ccc1O | 5.52% (active) |
| Cc1cc(C)c2nc3nc(C)cc(C)c3c(N)c2c1 | 10% (active) |
| FC(F)(F)c1ccc(-c2cn3nc(-c4c[nH]c5ccc(Br)cc45)sc3n2)cc1 | 97.9% |
| CC(=O)O[C@H]1[C@@H]2OC(=O)C(CSc3ccccc3)[C@@H]2C[C@H]2O[C@]2(C)CC/C=C(\C)CCC[C@@H]1C (some centres undefined) | 63.1% |
| Cc1cc(C)nc(SC2=C(Nc3ccc(O)cc3)C(=O)N(Cc3ccccc3)C2=O)n1 | 78.1% [40 µM] |
| COC(=O)c1ccc(Cn2cnc3c(N)ncnc32)cc1 | 89.4% |
| CCOc1nc(-c2ccccc2)cc2c(O)c(C(=O)O)[nH]c(=O)c12 | 112% |
